Compound activity from PubChem BioAssay.
LGR2 antag: blocks bursicon-induced cAMP signaling via Drosophila LGR2. AID 720647. HEK293 LGR2, CRE-luciferase, bursicon-stimulated, 4 h. inhibition, % at 9.99 µM. 380,000 tested, 0.35% active;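 active means drop in luminescence signal, shown as inhibition above about 50% in the replicate tests, limit read from the data, passing the limit was not always enough; inconclusive means probably only some replicates passing the limit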;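 further: agonist challenge used bursicon conditioned medium at about half maximal strength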
TROY signal inh: blocks TROY-dependent signaling in reporter cells. Q293 LMP1-TROYcd NF-kB luciferase reporter, 4 h. AID 1347056. 360,000 tested, 0.98% active. inhibition, % at 10 µM;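 active means compounds whose plate-normalised and pattern-corrected inhibition of the luciferase reporter signal at the single screening dose is 50% or more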
TWEAK-Fn14 inh: inhibitors of TWEAK-Fn14 interaction signaling; TWEAK-stimulated Fn14 reporter cells, luciferase luminescence, 8 h; inhibition, % at 10 µM; 360,000 tested, 2% active; AID 1159606; in the data active means inhibition above about 50%
TRPM1 prom inh: inhibitors of MITF-driven TRPM1 promoter in melanoma cells. SK-MEL-5 TRPM1 promoter luciferase, 24 h. inhibition, % at 12.5 µM. 330,000 tested, 0.83% active. AID 488899;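 active means mean inhibition across replicates of 60% or more, whatever share of single replicates reaches that level; inconclusive means some that reach 60%, reason not given; inactive means mean inhibition across replicates below 60%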
MITF TRPM1 HTS: MITF TRPM1 promoter activation in melanoma cells. AID 588334. SK-MEL-5 TRPM1-promoter luciferase, 24 h; % of positive control, neutral wells = 0. activation, % at 12.5 µM. 300,000 tested, 0.75% active;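 active means mean activation of at least 80% with every replicate also reaching 80%; inconclusive means mean reaches 80% but some replicate falls short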;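 further: 0% = neutral control wells and 100% = parthenolide positive control wells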
LMP1 NFkB inh: Epstein-Barr LMP1 NF-kappaB reporter inhibition | 350,000 tested, 0.69% active | LMP1-induced NF-kappaB luciferase reporter cells, luminescence | inhibition, % at 12.5 µM; in the data active means inhibition above about 41%; inconclusive means no clear call, values can overlap the other calls;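 further: 0% = neutral control wells and 100% = reference inhibitor control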
Starred values were filed as active, the others as inactive; ? = inconclusive; . = no result shown. Shown are actives, neighbours in structure and some others; about 3% of the full set was active somewhere.

SMILES	LGR2 antag	TROY signal inh	TWEAK-Fn14 inh	TRPM1 prom inh	MITF TRPM1 HTS	LMP1 NFkB inh
N#Cc1cc(N2CCCCC2)c([N+](=O)[O-])cc1C#N	-1	9	-1	-2	1	-3
COc1cc(OC)cc(-c2cc3ccc(OC)cc3cn2)c1	0	-25	9	-64	64	-23
COc1ccccc1C=NN=Cc1ccccc1O	-67	-67	-17	-13	17	83*
Cc1cc(C(=O)COC(=O)c2ccccc2Br)c(C)n1CC1CCCO1 (centres undefined)	92*	71*	92*	76*	-75	75*
C/C=C/c1ccc2c(c1)O[C@H](CN(C)C(=O)NCCC)[C@@H](C)CN([C@H](C)CO)S2(=O)=O	-8	.	.	.	.	.
COc1cccc(S(=O)(=O)N2CC[C@@H]3[C@H](CO)N(C)c4ccc(C#Cc5cccnc5)cc4[C@@H]32)c1	-2	.	.	.	.	.
Cc1cc(N2CCC(C)CC2)n2nc(C)c(-c3ccccc3)c2n1	.	-12	-10	-2	3	-2
C[C@H](CO)N1C[C@H](C)[C@H](CN(C)CC2CC2)Oc2ncc(-c3ccc(C#N)cc3)cc2C1=O	14	.	.	.	.	.
O=[N+]([O-])c1ccc(Sc2ccccn2)nc1	.	-3	3	15	-14	1
CCC(=O)Nc1ccc2c(c1)C(=O)N(C)C[C@H](OC)[C@H](C)CN(Cc1ccccc1)[C@@H](C)CO2	17	.	.	.	.	.
Cn1nnnc1Sc1ncnc2scc(-c3cccc(F)c3)c12	83*	43	64*	78*	-77	24
CCCNC(=O)N1C[C@@H](C)[C@@H](OC)CN(C)C(=O)c2ccc(NC(C)=O)cc2OC[C@@H]1C	4	.	.	.	.	.
CCOC(=O)c1cnc2ccccc2c1Nc1ccc2c(c1)OCCO2	1	77*	92*	31	-29	14
CC(=O)c1ccc(NC(=O)c2ccc(C)c(S(=O)(=O)N3CCOCC3)c2)cc1	-15	-9	-6	-3	4	-5
Cc1cc(C(=O)CN2C(=O)C3CC=CCC3C2=O)c(C)n1-c1ccccc1 (centres undefined)	.	-15	56*	-37	.	-8
Nc1nc(CSC(=S)N2CCN(c3ccccc3)CC2)nc(Nc2ccc(F)cc2)n1	-6	6	50*	11	-10	14
COc1ccc2c3c([nH]c2c1)[C@H](CO)N(Cc1cccc(Cl)c1)CC31CN(C(C)=O)C1	6	.	.	.	.	.
CCC(C)(C)NC(=O)C(c1ccc(OC)cc1)N(C(=O)CCC(=O)Nc1cc(C)on1)c1ccccc1OC (centres undefined)	-5	11	57*	-6	7	7
CC(=O)Nc1ccc(CNc2nc(NCC3CC3)nc3ccsc23)cc1	31	-19	-3	.	.	.
Cc1ccc(Nc2nc(-c3ccccc3)cs2)nc1	60*	35	75*	-1	3	-59
O=C(N/N=C/c1ccc2c(c1)OCO2)c1ccc(Br)o1	-31	-40	19	-78	87*	-14
CN1C(=O)c2cc(NC(=O)c3ccccc3Cl)ccc2OC[C@H]2O[C@@H](CC(=O)O)CC[C@H]21	-18	.	.	.	.	.
O=C(COc1ccccc1[N+](=O)[O-])N1CCCc2ccccc21	-5	-12	17	6	-5	-4
CN(C)S(=O)(=O)c1cccc(-c2nn(-c3ccccc3)cc2/C=C2\SC(=S)NC2=O)c1	16	67*	64*	0	1	7
Cc1ccc(NC(=O)c2ccc(C)cc2)cc1	48	4	59*	-32	26	-7
SMILES	LGR2 antag	TROY signal inh	TWEAK-Fn14 inh	TRPM1 prom inh	MITF TRPM1 HTS	LMP1 NFkB inh
COc1ccc(N2N=NN(C(C)C)C2=C(Cl)c2nnnn2-c2ccc(OC)cc2)cc1	-23	-33	0	37	-34	85*
O=C(O)CSCC(=O)N1CCN(c2ccnc3cc(Cl)ccc23)CC1	.	-12	12	11	-8	5
Cc1ccc(CNC(=S)NC2CCC(C(C)(C)C)CC2)cc1 (centres undefined)	16	51*	-15	-1	1	10
C[C@H](CO)N1C[C@H](C)[C@@H](CN(C)Cc2ccc(C(F)(F)F)cc2)Oc2ccc(N(C)C)cc2CC1=O	0	.	.	.	.	.
Clc1cccc(-c2nc(-c3ccccn3)no2)c1	.	70*	97*	64*	-60	51*
Cc1ccc(N=Cc2nc(-c3ccco3)oc2O)cc1	-37	-92	7	-107	104*	-40
C[C@@H]1CCCCO[C@@H](CN(C)C(=O)c2ccccc2)[C@H](C)CN([C@H](C)CO)C(=O)c2cc(NS(=O)(=O)c3ccc(F)cc3)ccc2O1	-13	.	.	.	.	.
O=C(NCC1CCCO1)c1cc2c([nH]c3ccccc32)c(-c2cccc(Br)c2)n1 (centres undefined)	.	7	47	.	.	19
C[C@@H]1CN([C@H](C)CO)C(=O)c2cc(Br)cnc2O[C@H]1CN(C)C(=O)Nc1ccccc1	-3	.	.	.	.	.
CC(C)(C)c1cc(=O)[nH]c(SCc2ccccc2Cl)n1	6	54*	-5	8	-8	5
COc1ccc(NC(=O)Nc2cccc3c2O[C@@H](CN(C)CC2CCCCC2)[C@H](C)CN([C@@H](C)CO)C3=O)cc1	7	.	.	.	.	.
CCOc1ccc(NS(=O)(=O)c2cc(C(=O)N3CCN(C(C)=O)CC3)ccc2Cl)cc1	10	-1	89*	12	-9	-1
Cc1ccc2nc(-c3ccc(N)cc3)sc2c1	82*	-4	26	14	.	24
c1ccc2c(c1)C(=NCC1CCCO1)NC2=NCC1CCCO1 (centres undefined)	-5	-24	5	1	-2	-3
C[C@H]1CCCCO[C@@H](CN(C)C(=O)CCCN(C)C)[C@@H](C)CN([C@@H](C)CO)C(=O)c2cc(NC(=O)c3ccccc3)ccc2O1	3	.	.	.	.	.
CCOc1ccc(/C=N/Nc2cc(N3CCOCC3)ncn2)c(O)c1	17	0	-11	.	.	56*
CC(C)N=C(NS(=O)(=O)c1ccccc1)C(Cl)(Cl)Cl	62*	77*	101*	79*	-81	-2
CCOc1cccc(NC(=O)Cc2cccs2)c1	.	.	110*	-6	6	1
C[C@@H]1CN([C@@H](C)CO)C(=O)Cc2cc(NC(=O)NC3CCCCC3)ccc2O[C@@H]1CN(C)S(=O)(=O)c1cn(C)cn1	7	.	.	.	.	.
COc1cc(OC)c2c(-c3cccc(-c4ccc(OC)c(OC)c4)c3)cc(=O)oc2c1	-18	16	97*	?	-60	22
O=C(Nc1cc(F)ccc1F)N1CC(=O)N2[C@H](C1)[C@@H](c1ccc(C#CC3CCCC3)cc1)[C@@H]2CO	25	.	.	.	.	.
COc1cccc(C=C(C(C)=O)C(=O)c2ccccc2)c1	24	14	51*	.	.	.
CN(C)c1ccc2c(c1)[C@@H]1C[C@H](CC(=O)N3CCCCC3)O[C@H](CO)[C@@H]1O2	1	.	.	.	.	.
CC(/C=C1\SC(=S)N(CCCC(=O)Nc2ccc(C(=O)O)cc2)C1=O)=C\c1ccccc1	-6	-3	50*	-5	4	-2
